The source of these data is PubChem BioAssay (Tox21).

The nature of experiment [1]: qHTS assay to identify small molecule HDAC inhibitors - cell viability counter screen (AID 1259365). Further: series mostly up to about 92 µM; nearly all actives have a fitted effect of over 50% in size. Put shortly: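 Counter screen in wild-type HCT-116 cells: compounds dissolved in DMSO are pin-transferred onto overnight-plated cells and left 2hr at 37C. ATP-based CellTiter-Glo luminescence then measures viable cells.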
Experiment [2] can be described thus: qHTS assay to identify small molecule agonists of the sonic hedgehog signaling (Shh) pathway - cell viability counter screen (AID 1259366). Further: nearly all actives have a fitted effect of over 50% in size. Further: potency means the concentration at half of the fitted maximal effect. The procedure, abridged: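 Cells are plated at 2,000 per well and left 4hr at 37C, 5% CO2 before compound addition. After 23hr of treatment, CellTiter-Fluor reagent is added for 1hr at 37C and fluorescence is measured.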
In general terms: Quantitative high-throughput screening tests each substance at several concentrations.

Experiment [3] can be described thus: qHTS assay to identify small molecule antagonists of the sonic hedgehog signaling (Shh) pathway - cell viability counter screen (AID 1259367). Further: nearly all actives have a fitted effect of over 55% in size. Put shortly:
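Viability was read by CellTiter-Fluor fluorescence in the same wells, reagent added 23 hr into compound treatment and incubated 1 hr at 37C. The 3T3 Gli1-Luc reporter cells (2,000/well) received conditioned medium after compound and ran 24 hr.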

The nature of experiment [4]: qHTS assay to identify small molecule agonists of the sonic hedgehog signaling (Shh) pathway (AID 1259368; calls by dose curve;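 further: NIH/3T3-derived 3T3Gli1-Luc cells carrying a stable Gli1-driven firefly luciferase reporter; series mostly up to about 92 µM; nearly all actives have a fitted effect of over 15% in size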). The procedure, abridged:
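Luminescence was read after 30 min at room temperature with luciferase reagent. Before that, 3T3Gli1-Luc cells (NIH/3T3 clone, stable Gli1-Luc reporter; 2,000/well) were exposed to compounds for 24 hr at 37C, 5% CO2, compounds being added 4 hr post-plating.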

Experiment [5] can be described thus: qHTS assay to identify small molecule antagonists of the sonic hedgehog signaling (Shh) pathway (AID 1259369; calls by dose curve; further: nearly all actives have a fitted effect of over 45% in size). The procedure, abridged: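 Antagonist mode: compound added to 3T3 Gli1-Luc cells followed by conditioned-medium stimulation, 24 h at 37 C, 5% CO2. Inhibition taken as loss of Gli1-driven luciferase luminescence.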
The nature of experiment [6]: qHTS assay to identify small molecule agonists of the androgen receptor (AR) signaling pathway in the presence of an antagonist - cell viability counter screen (AID 1259379). Further: nearly all actives have a fitted effect of over 25% in size. Further: potency means the concentration at half of the fitted maximal effect.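 On activity change, negative = cytotoxicity: MDA-kb2 human breast cancer cells carrying an MMTV luciferase reporter; series mostly up to about 92 µM.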 Put shortly: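 Cytotoxicity counter-screen run in the same wells as the nilutamide-challenged (3.0 µM final) AR agonist assay in MDA-kb2 cells. Compounds tested at 15 concentrations for 16 h, 37 °C without CO2; CellTiter-Fluor fluorescence read.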

Experiment [7] in a line: qHTS assay to identify small molecule agonists of the estrogen receptor beta (ER-beta) signaling pathway - cell viability counter screen (AID 1259380). Further: nearly all actives have a fitted effect of over 30% in size. Put shortly:
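Cell viability counter screen: CellTiter-Glo luminescence (30 min, room temperature) measured in the same wells as the beta-lactamase readout, after 16 hr compound exposure at 37C of ER-beta-bla HEK293T cells in 2% charcoal-stripped FBS medium.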

For experiment [8], the target named is Estrogen receptor beta (Homo sapiens) (UniProt Q92731). The experiment in a line: qHTS assay to identify small molecule agonists of the estrogen receptor beta (ER-beta) signaling pathway (AID 1259377; active means well fitted activation curve with a large enough effect in the signal ratio in the repeat runs, not every such curve was filed as active; the % refers to the signal ratio). Put shortly: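 Agonist mode cell assay in GripTite HEK293T cells expressing an ER-beta fusion that drives beta-lactamase from an Upstream Activator Sequence; 16 hr compound exposure at 37C, then 2 h LiveBLAzer B/G FRET substrate at room temperature, fluorescence read-out.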

The target is the same in experiment [9]. The experiment in a line: qHTS assay to identify small molecule antagonists of the estrogen receptor beta (ER-beta) signaling pathway (AID 1259378; active means well fitted inhibition curve with a large enough effect in the signal ratio in the repeat runs, not every such curve was filed as active; the % refers to the signal ratio). The procedure, abridged: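 Antagonist mode: compounds added to beta-lactamase reporter HEK293T ER-beta-UAS cells stimulated with E2 (1nM final), 16 hr at 37C. LiveBLAzer B/G FRET substrate, 2 hours room temperature, fluorescence read-out.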

In experiment [10] the target is Androgen receptor (Homo sapiens) (UniProt P10275). Nature of the experiment: qHTS assay to identify small molecule agonists of the androgen receptor (AR) signaling pathway in the presence of an antagonist (AID 1259381; calls by dose curve; further: nearly all actives have a fitted effect of over 15% in size). The procedure, abridged: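 Agonist-mode confirmation run against 3.0 uM final nilutamide: compounds titrated at 15 concentrations onto MDA-kb2 MMTV-luciferase reporter cells. Luminescence measured with ONE-Glo following 16 hr incubation, 37C, 0% CO2.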

Molecules are shown by their SMILES. A number with no mark means an inactive call. Records with an inconclusive call do not appear. Calls of active or inactive are those of the source. Unless noted, the call rests on the fitted dose curve; in most records, active means well fitted curve in the direction sought with a large enough effect in the repeat runs; inconclusive means weak or mixed curves; inactive means no such curve, though single readings can be large; an effect the other way counts as inactive or inconclusive.
On the % scale 0 is the no-effect control and ±100 the full control effect.

Sequence of Androgen receptor (Homo sapiens) (P10275 whole entry, looked up): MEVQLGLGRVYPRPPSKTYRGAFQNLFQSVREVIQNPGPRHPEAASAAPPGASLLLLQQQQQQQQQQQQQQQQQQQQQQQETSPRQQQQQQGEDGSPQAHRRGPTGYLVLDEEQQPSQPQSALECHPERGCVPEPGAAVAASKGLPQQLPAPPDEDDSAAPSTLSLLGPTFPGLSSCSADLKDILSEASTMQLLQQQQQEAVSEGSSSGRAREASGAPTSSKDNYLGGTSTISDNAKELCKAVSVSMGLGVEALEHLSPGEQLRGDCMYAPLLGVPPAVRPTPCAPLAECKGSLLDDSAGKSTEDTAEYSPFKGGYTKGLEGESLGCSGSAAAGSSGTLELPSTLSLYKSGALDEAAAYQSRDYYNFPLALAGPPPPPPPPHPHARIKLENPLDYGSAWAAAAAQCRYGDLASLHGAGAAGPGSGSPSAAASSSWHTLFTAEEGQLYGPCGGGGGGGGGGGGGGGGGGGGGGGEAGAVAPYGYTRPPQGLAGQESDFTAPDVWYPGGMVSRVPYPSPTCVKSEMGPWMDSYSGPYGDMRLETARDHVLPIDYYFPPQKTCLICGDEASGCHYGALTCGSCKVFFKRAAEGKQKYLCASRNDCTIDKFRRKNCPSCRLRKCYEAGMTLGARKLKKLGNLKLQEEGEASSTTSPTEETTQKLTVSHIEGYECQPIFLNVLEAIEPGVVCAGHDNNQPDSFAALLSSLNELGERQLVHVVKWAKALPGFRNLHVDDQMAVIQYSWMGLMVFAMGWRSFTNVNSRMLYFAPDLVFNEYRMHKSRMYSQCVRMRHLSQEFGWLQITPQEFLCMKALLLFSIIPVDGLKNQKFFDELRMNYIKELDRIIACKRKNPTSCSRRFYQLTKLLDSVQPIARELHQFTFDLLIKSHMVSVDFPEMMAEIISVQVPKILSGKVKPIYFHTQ
Sequence of Estrogen receptor beta (Homo sapiens) (Q92731 whole entry, looked up, the tested form may be a part): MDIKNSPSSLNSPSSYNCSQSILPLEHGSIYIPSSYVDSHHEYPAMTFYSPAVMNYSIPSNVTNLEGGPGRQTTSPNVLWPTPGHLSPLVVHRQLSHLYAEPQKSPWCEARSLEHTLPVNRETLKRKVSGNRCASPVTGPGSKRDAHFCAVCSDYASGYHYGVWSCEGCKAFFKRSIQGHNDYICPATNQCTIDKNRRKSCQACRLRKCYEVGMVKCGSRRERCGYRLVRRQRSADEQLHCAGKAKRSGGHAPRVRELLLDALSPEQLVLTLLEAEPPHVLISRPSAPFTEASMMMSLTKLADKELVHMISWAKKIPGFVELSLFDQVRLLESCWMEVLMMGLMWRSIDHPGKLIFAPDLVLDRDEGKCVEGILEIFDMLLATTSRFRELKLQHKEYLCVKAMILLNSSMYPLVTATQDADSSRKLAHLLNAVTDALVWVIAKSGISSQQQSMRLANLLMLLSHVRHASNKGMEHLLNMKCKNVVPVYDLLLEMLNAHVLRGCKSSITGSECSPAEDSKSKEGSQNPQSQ

As for `O=P(O)(O)OCC(O)CO` (configuration not stated), the molecule was classed as inactive in experiment [1], in experiment [4] and in experiment [7]. The Potency entry in experiment [2], in experiment [3], in experiment [5] and in experiment [6] was “inactive” each time.

Take `CC(=O)OCCCc1ccccc1`: the molecule was called inactive in experiment [1], in [4], in [9] and in experiment [7]. Moreover, the Potency entry in experiment [2], in experiment [3], in experiment [8] and in experiment [6] was “inactive” throughout.

Turning to `CCCCCCCCOC(C)=O`, the outcome in [1], in experiment [4] and in experiment [7] was inactive. Moreover, the Potency entry in experiment [2], in experiment [3], in experiment [5] and in experiment [6] was “inactive” throughout.

In the case of `c1ccccc1`, the call in experiment [1], in [4] and in experiment [7] was inactive. Moreover, the Potency result in experiment [2], in experiment [3], in [5] and in [6] was “inactive” each time.

`CC(=O)N(CC(O)CO)c1c(I)c(C(=O)NCC(O)CO)c(I)c(C(=O)NCC(O)CO)c1I` (configuration not stated): the result in [1], in [4] and in [7] was inactive. In addition, the Potency result in experiment [2], in [3], in experiment [5] and in [6] was “inactive” each time.

Consider `Cc1cccc(C(=O)O)c1[N+](=O)[O-]`, for which the result in experiment [1], in experiment [4], in experiment [9] and in [7] was inactive. Also, the Potency entry in experiment [2], in experiment [3], in experiment [8] and in experiment [6] was “inactive” each time.

Take `O=C(Nc1cccc(C2=NCCN2)c1)Nc1cccc(C2=NCCN2)c1`: the activity change, negative = cytotoxicity is 1.17% [at 19 µM] in [1], 1.81% [at 19 µM] in experiment [6] and 2.07% [at 19 µM] in experiment [7]. For the same molecule, the viability change, negative = cytotoxic in experiment [2] is 8.12% [at 19 µM]; in experiment [3], 0.404% [at 19 µM]. Also, the activity change in experiment [4] was 1.95% [at 18.9 µM]. In addition, in [5], the activity change, negative = inhibition is 17.1% [at 19 µM].

For the molecule `C=CCOCC(O)CCl` (configuration not stated), the molecule was classed as inactive in [1], in [4], in [7] and in experiment [10]. For the same molecule, the Potency entry in experiment [2], in [3], in experiment [8] and in [6] was “inactive” each time.

As for `COc1ccc(N=Nc2cc(C)c(N=Nc3ccc(S(=O)(=O)O)cc3)cc2OC)cc1`, the result in [1], in experiment [4] and in [7] was inactive. The Potency in [2] is 54.5 µM (active); in experiment [6], 48.6 µM (active). In addition, the Potency entry in [3] and in experiment [8] was “inactive” in each case.

As to `Cc1cc(C)cc([N+](=O)[O-])c1`, the molecule was called inactive in experiment [1], in [4] and in experiment [7]. Also, the Potency result in experiment [2], in experiment [3] and in experiment [6] was “inactive” throughout.

On to `CCCCCCCCCCCCCCCCI`, for which the activity change, negative = cytotoxicity in experiment [1] is -1.08% [at 19 µM]; in experiment [6] it was -1.43% [at 19 µM]; in experiment [7], -6.04% [at 19 µM]. Further, the viability change, negative = cytotoxic in experiment [2] is 5% [at 19 µM]; in [3], -1.6% [at 19 µM]. Further, in experiment [4], the activity change is -0.0263% [at 18.9 µM]. In addition, the figures for the activation in [8] and in experiment [10] were 0.348% [at 19 µM] and 0.857% [at 19 µM], respectively. Besides, in [9], the activity, negative = inhibition is 2.97% [at 19 µM].

On to `CC1CCC(C(C)(C)S)C(=O)C1` (configuration not stated), for which the call in [1], in experiment [4] and in experiment [7] was inactive. Further, the Potency result in experiment [2], in [3], in [8] and in experiment [6] was “inactive” each time.

Regarding `CCc1nccnc1C`, the molecule was called inactive in experiment [1], in experiment [4] and in [7]. The Potency result in experiment [2], in experiment [3], in experiment [8] and in experiment [6] was “inactive” each time.

As to `CC(C)COC(=O)CCCCC(=O)OCC(C)C`, the outcome in experiment [1], in experiment [4] and in experiment [7] was inactive. Moreover, the Potency entry in experiment [2], in experiment [3] and in [6] was “inactive” in each case.

`CCCCC(CC)C(=O)OC(C)C` (configuration not stated): the molecule was called inactive in experiment [1], in experiment [4] and in [7]. The Potency entry in experiment [2], in [3] and in experiment [6] was “inactive” each time.

With `O=C(O)Cc1cccc(-c2cc(CCCCCCc3ccc(O[C@H]4O[C@H](CO)[C@@H](O)[C@H](O)[C@@H]4O)c(-c4cccc(CC(=O)O)c4)c3)ccc2O[C@H]2O[C@H](CO)[C@@H](O)[C@H](O)[C@@H]2O)c1`, the activity change, negative = cytotoxicity is -0.936% [at 0.349 µM] in experiment [1], 1.29% [at 0.35 µM] in experiment [6] and 7.37% [at 0.349 µM] in experiment [7]. For the same molecule, the viability change, negative = cytotoxic in experiment [2] was 1.74% [at 0.349 µM]; in experiment [3] it was 3.56% [at 0.349 µM]. Moreover, the activity change in experiment [4] is -0.0491% [at 0.349 µM].

Turning to `CC(=O)OC(C)(C)Cc1ccccc1`, the result in experiment [1], in experiment [4] and in experiment [7] was inactive. Further, the Potency result in experiment [2], in experiment [3] and in experiment [6] was “inactive” in each case.

Take `C[Si]1(C)N[Si](C)(C)N[Si](C)(C)N1`: the result in experiment [1], in experiment [4] and in [7] was inactive. In addition, the Potency entry in experiment [2], in experiment [3] and in experiment [6] was “inactive” each time.

`CCS(=O)(=O)CCn1c([N+](=O)[O-])cnc1C`: the molecule was classed as inactive in experiment [1], in experiment [4] and in experiment [7]. For the same molecule, the Potency entry in experiment [2], in [3] and in experiment [6] was “inactive” in each case.

Turning to `CCCOC(=O)CCCCC(=O)OCCC`, the result in [1], in experiment [4] and in experiment [7] was inactive. The Potency result in experiment [2], in [3], in [8] and in [6] was “inactive” in each case.

Consider `Cc1nc2ccccc2c(=O)o1`, for which the molecule was called inactive in experiment [1], in experiment [4], in experiment [9] and in experiment [7]. The Potency result in experiment [2], in experiment [5], in experiment [8] and in experiment [6] was “inactive” in each case.

For the molecule `FC(F)(F)c1ccc(Cl)cc1Cl`, the outcome in [1], in experiment [4] and in [7] was inactive. The Potency result in experiment [2], in [3] and in [6] was “inactive” throughout.

With `NC(Cc1c[nH]c2ccccc12)C(=O)O` (configuration not stated), the molecule was called inactive in [1], in experiment [4] and in experiment [7]. Also, the Potency entry in experiment [2], in [3], in [8] and in experiment [6] was “inactive” each time.

Turning to `Cc1cccc(NC(=S)N(C)C)c1`, the outcome in experiment [1] and in [7] was inactive. Also, the Potency result in experiment [2], in experiment [3], in [5], in experiment [8] and in experiment [6] was “inactive” in each case.

For the molecule `O=C(CN1CCN(Cc2ccc3c(c2)OCO3)CC1)N1c2ccccc2Sc2ccccc21`, the molecule was classed as inactive in experiment [1], in [4] and in experiment [10]. Moreover, the Potency result in experiment [2], in experiment [3] and in experiment [6] was “inactive” each time.
